Hits are enriched below; roughly 3.3% of the tested compounds scored in any of these assays.
ABHD5-PLIN5 inh: inhibitors of human ABHD5-perilipin-5 interaction; Q00G26+Q8WTS1; Split G. princeps luciferase complementation, luminescence, 4 h; inhibition, % at 4 µM; 360,000 tested, 0.78% active; AID 602281;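 active = inhibition above the mean inhibition across every tested compound plus 3 SD, cut at about 22% in these data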;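 note: 0% = DMSO only wells and the 100% control is not disclosed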
NOD2 RIPK2 PPI: inhibitors of human NOD2-RIPK2 interaction. O43353. CHO BLA complementation NOD2-RIPK2, CCF4 ratio. inhibition, % at 4.98 µM. 360,000 tested, 0.38% active; in the data active = inhibition above about 21%;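 note: 0% = vehicle only and 100% = reference blocker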
TLR4 MyD88 comp: blocks binding of human TLR4 to MyD88; O00206+Q99836; HeLa CL3-4 TLR4/MyD88 BLA complementation, FRET ratio; inhibition, % at 8.4 µM; 200,000 tested, 0.18% active; in the data active = inhibition above about 25%;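 note: 0% = vehicle and 100% = reference inhibitor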
PRMT1 FP inh: blocks human protein arginine methyltransferase 1; inhibition, % at 2.79 µM; AID 652257; recombinant PRMT1, activity-based probe fluorescence polarization; 370,000 tested, 1.3% active; Q99873;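 active = inhibition above about 21% made by adding two undisclosed values, limit read from the data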
Target sequence (Q99873 whole entry, looked up): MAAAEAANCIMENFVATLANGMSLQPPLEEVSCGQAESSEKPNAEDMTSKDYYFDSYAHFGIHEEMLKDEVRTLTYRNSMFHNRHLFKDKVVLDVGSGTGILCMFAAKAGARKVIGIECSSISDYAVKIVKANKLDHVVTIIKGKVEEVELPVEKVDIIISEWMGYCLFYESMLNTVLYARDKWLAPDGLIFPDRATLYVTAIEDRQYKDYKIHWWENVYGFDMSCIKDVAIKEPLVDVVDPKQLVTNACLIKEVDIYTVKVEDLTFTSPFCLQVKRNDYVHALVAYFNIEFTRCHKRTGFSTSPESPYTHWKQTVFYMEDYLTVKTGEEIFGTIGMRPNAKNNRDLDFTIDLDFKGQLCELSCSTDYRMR
rCAG binder: molecules binding r(CAG) RNA repeats; r(CAG) RNA repeat, TO-PRO-1 dye displacement fluorescence; inhibition, % at 3 µM; 370,000 tested, 1.3% active; AID 651821;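 active = inhibition above the plate cutoff, the mean of all test compounds on that plate plus 3 SD, cut at about 35% in these data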;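 note: 0% = DMSO alone and 100% = 100 µM mitoxantrone as full dye displacement; higher means more dye released from RNA so lower well fluorescence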
TLR9-MyD88 block: TLR9-MyD88 interaction inhibition. CHO BLA complementation TLR9-MyD88, CCF4 FRET ratio. AID 504734. 340,000 tested, 0.21% active. inhibition, % at 4.98 µM;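 active = inhibition above the mean over all tested compounds plus 3 SD, cut at about 21% in these data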;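 note: 0% = DMSO only wells and 100% = clavulanate BLA inhibitor control wells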
ABHD5 PLIN5 conf: confirmation of human ABHD5-PLIN5 interaction inhibitors | 2,200 tested, 67% active | shares compounds with ABHD5-PLIN5 inh | biochemical ABHD5-PLIN5 interaction, luminescence | AID 651612 | inhibition, % at 4 µM; in the data active = inhibition above about 23%;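 note: 0% = DMSO vehicle wells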
HNF4 counter: active in HNF4 split-luciferase counter-screen for ABHD5-PLIN5 inhibitors | shares compounds with ABHD5-PLIN5 inh | 2,200 tested, 77% active | HNF4 dimerization, luminescence, biochemical | AID 651674 | inhibition, % at 4 µM;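 active = mean inhibition across replicate wells exceeding the computed hit threshold, cut at about 13% in these data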;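 note: light from luciferase halves that rejoin when HNF4 fusion proteins dimerize; 0% = DMSO only wells and the 100% control is not given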
An asterisk follows results filed as active; . = not tested or not shown.

SMILES | ABHD5-PLIN5 inh | NOD2 RIPK2 PPI | TLR4 MyD88 comp | PRMT1 FP inh | rCAG binder | TLR9-MyD88 block | ABHD5 PLIN5 conf | HNF4 counter
C=C1C(=O)[C@]23C[C@H]1CC[C@H]2[C@]1(C)[C@@H](O)CC[C@@](C)(C(=O)O)[C@H]1C[C@@H]3O | 31* | -4 | . | 4 | 2 | . | 33* | 89*
CC(=O)Nc1ccccc1O | 4 | 7 | -1 | -1 | 1 | 2 | . | .
Cc1ccc(-c2c[n+](CC(=O)Nc3nc(-c4ccc(F)cc4)cs3)c3n2CCC3)cc1 | 25* | 3 | -11 | 0 | 32 | 2 | 15 | 8
CCOC(=O)N1CCN(Cc2c(O)ccc3ccccc23)CC1 | 27* | 6 | . | 16 | -5 | 0 | 51* | 89*
N#Cc1c(NC(=O)C2CC=CCC2C(=O)O)sc2c1CCCCCC2 (configuration not stated) | -2 | -10 | -1 | 3 | 30 | 2 | . | .
COc1ccc(C(=O)N/N=C/C(=O)c2ccccc2)cc1 | -3 | 7 | . | 0 | -1 | 7 | . | .
Cc1ccc2sc(N(CCCN(C)C)C(=O)c3ccc(Br)s3)nc2c1C | 27* | -7 | 14 | 4 | 10 | 4 | 16 | 3
CC1(C(=O)NS(=O)(=O)c2cccc(Cl)c2)CCN1C(=O)Cc1ccccc1 (configuration not stated) | 3 | 6 | . | -3 | 8 | . | . | .
COc1ccc(C2CC(c3cccs3)=Nc3ccccc3S2)cc1 (configuration not stated) | 60* | 4 | 2 | 83* | 0 | 1 | -4 | -11
N#Cc1c(Nc2ccccc2Cl)s[nH]c1=O | 25* | -4 | . | 23* | 2 | -11 | 44* | 103*
COc1ccc(/C=C2\CC/C(=C\c3ccc(OC)c(OC)c3)C2=O)cc1OC | 31* | -4 | 0 | -1 | 1 | -4 | 58* | 44*
O=C(NNC(=O)C1CC1)c1ccccc1[N+](=O)[O-] | 32* | 2 | . | 2 | -3 | 2 | 8 | 7
Cc1ccc(C(=O)N(CCCN(C)C)c2nc3ccc(Cl)cc3s2)cc1C | 28* | 4 | -2 | 3 | 1 | -10 | 22 | 12
CCN1C/C(=C/c2ccc(OC)c(O)c2)C(=O)/C(=C/c2ccc(OC)c(O)c2)C1 | 42* | 6 | 15 | -1 | -1 | -6 | 51* | 30*
CCCC1CC(=O)NC1(C(=O)OCC)C(=O)OCC (configuration not stated) | -5 | -2 | . | 0 | 1 | 7 | . | .
CCOC(=O)C(C(=O)OCC)C1OC(=O)c2cc3c(cc21)C(=O)OC3C(C(=O)OCC)C(=O)OCC (configuration not stated) | 32* | -4 | -1 | 0 | -4 | 8 | 42* | 28*
O=C(NCc1ccc2c(c1)OCO2)c1nc(Cn2cc(Br)cn2)no1 | -4 | 1 | . | -5 | -2 | -7 | . | .
COc1cc(/C=C/c2[nH]c(=O)[nH]c(=O)c2[N+](=O)[O-])cc([N+](=O)[O-])c1O | 33* | -2 | . | 0 | 3 | -4 | 44* | 33*
Cn1c(=O)c2cc(NC(=O)Nc3ccccc3)ccc2n1Cc1ccccc1 | -2 | -8 | . | 3 | 6 | . | . | .
COc1ccc(/C=C2\SC(=S)N(Cc3cccnc3)C2=O)cc1C | -3 | 4 | 4 | -2 | 0 | -3 | . | .
CCCCCC(=O)NC1CCCCN(Cc2cccc(Cl)c2)C1=O (configuration not stated) | . | . | . | -1 | -3 | . | . | .
CCCCC(=O)NC(c1ccc(N(C)C)cc1)c1ccc2cccnc2c1O (configuration not stated) | 23* | 6 | . | -3 | -3 | 4 | 17 | 4
CCN(CC)c1ccc(N=Nc2nn(C)c(C)c2[N+](=O)[O-])cc1 | 25* | 3 | 6 | 2 | 9 | -1 | 29* | 33*
CC1(C)CC(=O)C(C(C2=C(O)CC(C)(C)CC2=O)c2ccc(O)c([N+](=O)[O-])c2)=C(O)C1 | 24* | -2 | 2 | 11 | -1 | 4 | 73* | 57*
Cc1ccc(NC(=O)CCC(=O)N/N=C/C=C/c2ccccc2)cc1 | -1 | 8 | -3 | -3 | 0 | -10 | . | .
SMILES | ABHD5-PLIN5 inh | NOD2 RIPK2 PPI | TLR4 MyD88 comp | PRMT1 FP inh | rCAG binder | TLR9-MyD88 block | ABHD5 PLIN5 conf | HNF4 counter
CC(C)(C)NC(=O)C(c1ccncc1)n1c(=O)c(-c2ccco2)nc2ccccc21 (configuration not stated) | 48* | -16 | . | 0 | 19 | . | 44* | 14*
Cc1ccccc1OCC(=O)N/N=C/c1ccc([N+](=O)[O-])o1 | 11 | -24 | 2 | 9 | 10 | 9 | . | .
CC(Oc1ccc(Cl)cc1Cl)C(=O)Nc1ccc(S(=O)(=O)Nc2cnc3ccccc3n2)cc1 (configuration not stated) | . | . | 12 | . | . | . | . | .
CCOC(=O)C1=C(C)NC2=C(C(=O)c3ccccc32)C1c1ccc(O)cc1 (configuration not stated) | 5 | -8 | 2 | 9 | 4 | -14 | . | .
O=C(Nc1cccc(Cl)c1)Nc1cccc(Cl)c1 | 2 | -2 | -5 | -1 | 9 | 4 | . | .
COC(=O)CN1C(=O)N/C(=C/c2ccc(C)o2)C1=O | 25* | 6 | -15 | 56* | 1 | -3 | 14 | 49*
COc1ccc2c(c1)/C(=C\c1cccc(/C=C3/C(=O)Nc4ccc(OC)cc43)n1)C(=O)N2 | 51* | -4 | . | -1 | 13 | -3 | 100* | 98*
O=C(C1CCN(S(=O)(=O)c2ccc(Cl)cc2)CC1)N1CCC1 | 52* | -9 | . | -2 | -2 | 1 | 1 | -2
CC(C)c1ccc(NC(=O)c2csnn2)cc1 | 24* | -3 | 5 | -4 | -3 | -8 | 0 | 3
CC1(C)CC(=O)C2=C(C1)c1c(ccc3ccccc13)NC2c1ccc(Br)o1 (configuration not stated) | 7 | 7 | -1 | 0 | 4 | 6 | . | .
C#CCOc1c(/C=C\c2nc(O)c([N+](=O)[O-])c(=O)[nH]2)cc(Br)cc1OC | 46* | 8 | . | 2 | 20 | -1 | 83* | 74*
Cc1ccc(/C=C2\SC(=S)N(CCC(=O)NNC(=O)c3ccc(O)cc3)C2=O)cc1 | -4 | -9 | . | 1 | 14 | -6 | . | .
C=CCN1C(=O)N/C(=C/c2ccc(N3CCOCC3)o2)C1=O | . | . | 14 | 12 | 0 | . | . | .
